Sampled rows, rich in hits. Any-hit rate of the full collection: about 2.1%.
PvdQ acylase: P. aeruginosa PvdQ acylase inhibition; AID 488965; inhibition, % at 10 µM; purified PvdQ acylase, fluorescence plate reader; 340,000 tested, 0.063% active; in the data active means inhibition above about 30%, passing the limit was not always enough; inconclusive means no clear call, values can overlap the other calls
ARNT-TACC3 inh: disruptors of human ARNT/TACC3 interaction; Q9Y6A5; AlphaScreen His-ARNT PAS-B/GST-TACC3 binding, luminescence; TACC3 fragment carries E629A point mutation; inhibition, % at 9.99 µM; 390,000 tested, 0.66% active; AID 623870;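 active means mean inhibition of replicates at least 50% and at least half of replicates each reaching 50%; inconclusive means half or more replicates reach 50% but mean below 50%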
CFTR F508del cor: CFTR F508del correction in bronchial cells; CFBE cells, YFP halide quenching; stimulated with forskolin plus potentiator P3; % fluorescence drop versus neutral controls; activity (quench increase), % at 7.58 µM; 350,000 tested, 0.36% active;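 active means mean added fluorescence quench of at least 8% versus neutral control, with both replicates also reaching 8%; inconclusive means only one of the mean or replicate conditions met; inactive means mean below 8% and not both replicates reaching 8%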;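 further: cells transiently co-express mutant CFTR-F508del with the halide-sensitive YFP; corrector assay measuring rescue of mutant channel to the surface after 24 h compound exposure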
rRNA inh HTS: inhibits bacterial ribosomal RNA function over humanized ribosomes. E. coli WT GFP vs humanized-ribosome RFP mutants, fluorescence, 24 h; stronger effect = lower value; DMSO median 0, no signal -100. GFP signal change (wild-type ribosome), % (test concentration not listed). 350,000 tested, 1.6% active. AID 720706;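 active means significant combined selectivity score with lowered wild-type GFP, culture density cut under 30%, mutant RFP and density less affected; inactive means any of these conditions unmet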
ERAP1 inh: ERAP1 (human) enzyme inhibition; Q9NZ08; recombinant ERAP1, Leu-AMC fluorescence, 60 min; inhibition, % at 10.7 µM; 340,000 tested, 0.15% active;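 active means mean replicate inhibition of at least 30%, or all replicates individually reaching that 30% level; inactive means mean below 30% and not every replicate reaching it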
Target sequence (Q9NZ08 whole entry, looked up): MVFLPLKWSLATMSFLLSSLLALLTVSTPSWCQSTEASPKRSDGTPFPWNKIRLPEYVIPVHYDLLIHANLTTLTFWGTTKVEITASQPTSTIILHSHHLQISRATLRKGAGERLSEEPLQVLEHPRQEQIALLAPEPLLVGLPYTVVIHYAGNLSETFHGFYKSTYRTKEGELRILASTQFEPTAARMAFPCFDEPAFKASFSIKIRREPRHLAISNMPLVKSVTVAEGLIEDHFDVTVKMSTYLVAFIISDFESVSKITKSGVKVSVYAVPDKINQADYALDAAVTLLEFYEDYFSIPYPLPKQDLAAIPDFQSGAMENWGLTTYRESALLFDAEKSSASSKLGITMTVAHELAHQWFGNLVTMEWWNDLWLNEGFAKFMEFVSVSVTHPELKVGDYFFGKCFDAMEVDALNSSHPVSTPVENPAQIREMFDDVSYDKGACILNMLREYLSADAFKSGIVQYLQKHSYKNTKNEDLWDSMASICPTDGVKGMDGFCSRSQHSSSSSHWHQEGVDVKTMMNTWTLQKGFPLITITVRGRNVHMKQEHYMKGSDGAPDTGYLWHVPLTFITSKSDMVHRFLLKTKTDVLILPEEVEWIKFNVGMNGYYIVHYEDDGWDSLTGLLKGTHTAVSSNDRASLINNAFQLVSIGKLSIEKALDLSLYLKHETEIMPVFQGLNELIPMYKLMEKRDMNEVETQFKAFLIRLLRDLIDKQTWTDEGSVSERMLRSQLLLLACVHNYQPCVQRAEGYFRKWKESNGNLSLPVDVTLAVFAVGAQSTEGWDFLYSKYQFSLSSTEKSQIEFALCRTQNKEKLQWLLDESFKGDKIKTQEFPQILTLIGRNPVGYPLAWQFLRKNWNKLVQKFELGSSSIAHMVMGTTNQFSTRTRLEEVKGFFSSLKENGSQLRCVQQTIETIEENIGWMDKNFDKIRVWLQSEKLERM
AID977621: growth inhibition of wild-type GFP E. coli, dose response, H69 mutant RFP, cherry-pick | shares compounds with rRNA inh HTS | E. coli wild-type GFP strain growth, fluorescence, 24 h | AID 977621 | activity change, negative = inhibition at 50 µM | 1,900 tested, under 10 active;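 active means Wild-type ribosome reporter drop at least double the humanized mutant ribosome reporter drop, growth loss under a set limit; inconclusive means no clear call, values can overlap the other calls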;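 further: wild-type GFP and H69 mutant RFP strains grown together 50/50 in each well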
AID977628: growth of wild-type and h24-humanized E. coli strains – h24 mutant RFP vs wild-type GFP, cherry-pick, dose response; shares compounds with rRNA inh HTS; E. coli WT GFP strain growth, fluorescence, 24 h; activity change, negative = inhibition at 50 µM; 1,900 tested, under 10 active; AID 977628;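 active means compound lowering the normal-ribosome reporter at least twice as much as the humanized-ribosome reporter, growth loss under a set limit; inconclusive means no clear call, values can overlap the other calls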;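 further: wild-type GFP and h24 humanized RFP strains co-cultured 1 to 1 per well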
Of the large screens only hits and unclear results are named; the others gave an inactive call (follow-up assays come after a bar, where shown).

COc1ccccc1NC(=O)N1C[C@@H](O)COC[C@@H]2O[C@H](CC(=O)NCc3ccccc3)CC[C@H]21	none (no result: PvdQ acylase)
CCN(CC)S(=O)(=O)c1cccc(NC(=O)CNc2cccc(S(=O)(=O)N3CCCC3)c2)c1	rRNA inh HTS -23.1 | AID977621 inactive
O=C(CSc1cccc2cccnc12)OCC(=O)c1ccc(Br)cc1	none (no result: CFTR F508del cor, rRNA inh HTS, ERAP1 inh)
COc1ccccc1NC(=O)N1CC(=O)N2[C@H](CO)[C@H](c3ccc(-c4ccc(C)cc4)cc3)[C@@H]2C1	none (no result: PvdQ acylase, ARNT-TACC3 inh, ERAP1 inh)
C=CCn1c(C)cc(C(=O)CSc2nnc(C3CC3)n2C2CC2)c1C	rRNA inh HTS -19.6 | AID977621 inactive
Cc1ccc2sc(N(CCCN(C)C)C(=O)c3ccc(S(=O)(=O)N4CCc5ccccc5C4)cc3)nc2c1C	rRNA inh HTS -29 | AID977621 inactive | AID977628 inactive
CCc1ccn2cc(-c3ccc4c(c3)OCO4)nc2c1	rRNA inh HTS -26 | AID977621 inactive
C[C@H](CO)N1C[C@H](C)[C@@H](CN(C)S(C)(=O)=O)OCCCC[C@H](C)Oc2ccc(NC(=O)NC3CCCCC3)cc2C1=O	none (no result: PvdQ acylase)
COc1ccc(OC)c(NC(=O)COc2ccc(S(=O)(=O)NC(C)C)cc2)c1	rRNA inh HTS -22.6 (no result: CFTR F508del cor) | AID977621 inactive | AID977628 inactive
O=C(CCn1c(=O)oc2ccccc21)N(Cc1ccccc1)c1ccccc1	none
CCCc1cc(=O)[nH]c(SCC(=O)Nc2ccc(C)c(S(=O)(=O)N3CCCCC3)c2)n1	none
COC(=O)[C@H]1[C@H](CO)[C@H]2Cn3c(ccc(-c4cccc(F)c4)c3=O)[C@H]2N1Cc1ccccn1	none (no result: PvdQ acylase)
CC(C)(C)c1ccc(CC(=O)N2CCC2(C)C(=O)NS(=O)(=O)c2cccc(C#N)c2)cc1 (stereo not given)	none (no result: PvdQ acylase, ARNT-TACC3 inh)
CCCNC(=O)N(C)C[C@@H]1Oc2cc(C3=CCCCC3)ccc2S(=O)(=O)N([C@@H](C)CO)C[C@H]1C	none (no result: PvdQ acylase)
N#CC1CN(Cc2ccccc2)CN(Cc2ccccc2)C1	rRNA inh HTS -27 | AID977628 inconclusive
Cc1cc(NC(=O)c2cccc(Oc3ccccc3)c2)n[nH]1	rRNA inh HTS -22.0 | AID977628 inconclusive
COc1cccc(S(=O)(=O)N2CCCCN3[C@H](CO)[C@@H](c4ccc(C#CCC(C)C)cc4)[C@@H]3C2)c1	none (no result: PvdQ acylase)
Cn1c(CSCc2ccc(F)cc2)n[nH]c1=S	none
C[C@@H]1CN([C@H](C)CO)C(=O)c2cc(NC(=O)Cn3cnnn3)ccc2O[C@H]1CN(C)Cc1ccc(C(=O)O)cc1	none (no result: PvdQ acylase)
COCC(=O)N1[C@@H]2Cn3c(ccc(/C=C/c4ccccc4)c3=O)[C@H]1[C@@H](C(=O)N1CCCCC1)[C@@H]2CO	none (no result: PvdQ acylase)
COc1ccc(-n2cnc3scc(-c4ccc(OC)c(OC)c4)c3c2=O)cc1	none (no result: ARNT-TACC3 inh)
C=CCN(c1ccccc1)S(=O)(=O)c1cccc2cccnc12	rRNA inh HTS -24.2 (no result: ERAP1 inh) | AID977621 inactive
C[C@@H]1CN([C@@H](C)CO)C(=O)Cc2cc(NS(=O)(=O)c3cccs3)ccc2O[C@H]1CN(C)Cc1ccc(Oc2ccccc2)cc1	none (no result: PvdQ acylase, ARNT-TACC3 inh)
COc1ccc(S(=O)(=O)N(C)C[C@@H]2Oc3ccc(NS(=O)(=O)c4cn(C)cn4)cc3CC(=O)N([C@H](C)CO)C[C@H]2C)cc1	none (no result: PvdQ acylase, ARNT-TACC3 inh)
CCCNC(=O)Nc1ccc2c(c1)C(=O)N(C)[C@H]1CC[C@H](CC(=O)O)O[C@@H]1CO2	none (no result: PvdQ acylase, ERAP1 inh)
O=S(=O)(Cc1ccc(Cl)cc1)N1CCN(Cc2ccc3c(c2)OCO3)CC1	rRNA inh HTS -20.0 | AID977621 inactive | AID977628 inconclusive
O=C(O)CSc1nnc(-c2ccc(Cl)cc2Cl)n1-c1ccc(Br)cc1	rRNA inh HTS -30 (no result: CFTR F508del cor) | AID977621 inactive
O=C(CSc1nnc(NC(=O)c2ccccc2C(=O)O)s1)Nc1ccccc1Cl	none
COc1cccc(NC(=O)Nc2ccc3c(c2)C(=O)N(C)C[C@H](OC)[C@@H](C)CN(C)[C@H](C)CO3)c1	none (no result: PvdQ acylase)
COc1ccc2c(c1)-c1nc(N)sc1CC2	rRNA inh HTS -22 | AID977621 inactive | AID977628 inactive
Cc1ccc(C(=O)C2Oc3ccccc3C3CC(c4ccc(C)cc4)=NN23)cc1 (stereo not given)	rRNA inh HTS -17 (no result: CFTR F508del cor) | AID977621 inactive | AID977628 inactive
CCOC(=O)Cc1nnc(NC(=O)CSc2nc3ccccc3[nH]2)s1	rRNA inh HTS -16.9 | AID977628 inactive
O=C(Sc1cccc2cccnc12)c1ccc(F)cc1	none (no result: PvdQ acylase, ARNT-TACC3 inh, CFTR F508del cor)
O=C1c2ccccc2C(c2nnnn2Cc2ccccc2)N1CCOc1ccccc1 (stereo not given)	none (no result: PvdQ acylase, ARNT-TACC3 inh, ERAP1 inh)
CCOc1ccccc1N1CC(C(=O)Nc2cccc(S(=O)(=O)N3CCCCC3)c2)CC1=O (stereo not given)	rRNA inh HTS -20.5 | AID977621 inactive | AID977628 inconclusive
O=S1(=O)N=C(N(CCO)/N=C/c2ccc(Br)cc2)c2ccccc21	none
C[C@H]1CN([C@@H](C)CO)C(=O)c2cccc(NC(=O)NC3CCCCC3)c2O[C@@H]1CN(C)C(=O)NC1CCCCC1	none (no result: PvdQ acylase)
COc1ccc(NC(=O)N(C)C[C@H]2Oc3cc(C#CCN(C)C)ccc3S(=O)(=O)N([C@@H](C)CO)C[C@H]2C)cc1	none (no result: PvdQ acylase)
Cc1cc(/C=C2\SC(=S)NC2=O)c(C)n1-c1ccccc1	none (no result: PvdQ acylase, ARNT-TACC3 inh, ERAP1 inh)
Cc1cccc(NC(=O)c2sc3nc(-c4ccccc4)cn3c2C)n1	rRNA inh HTS -18 | AID977621 inactive
Cc1nnc(NC(=O)c2ccc(S(=O)(=O)N3CCCCCC3)cc2)o1	none (no result: CFTR F508del cor, rRNA inh HTS, ERAP1 inh)
CCOC(=O)c1ccc(NC(=O)c2ccc(OC(C)C)c(OC)c2)cc1	rRNA inh HTS -26 | AID977621 inactive | AID977628 inactive
C=CCNC(=O)c1ccccc1CCc1ccccc1	rRNA inh HTS -26 | AID977621 inactive | AID977628 inactive
CNC(=O)C[C@H]1CC[C@H]2[C@H](COc3ccc(NC(=O)Nc4cccc(F)c4)cc3C(=O)N2C)O1	none (no result: PvdQ acylase, ERAP1 inh)
C[C@@H]1CN([C@H](C)CO)S(=O)(=O)c2ccc(-c3cccc(C(=O)N(C)C)c3)cc2O[C@@H]1CN(C)C	none (no result: PvdQ acylase)
S=C(NCc1ccc2c(c1)OCO2)NC1CCN(Cc2ccccc2)CC1	none (no result: ARNT-TACC3 inh)
O=C(COC(=O)CCC(=O)c1ccc(F)cc1)NCCc1ccccc1	rRNA inh HTS -21.1 | AID977621 inactive
CCc1c(C)nc2ncnn2c1Nc1ccc(C)cc1	none
O=C(Nc1ccc(Cl)c(Cl)c1)N[C@H]1CC[C@@H](CCn2cc(C3CCCCC3)nn2)O[C@@H]1CO	rRNA inh HTS -44 (no result: PvdQ acylase) | AID977628 inconclusive
